Results reported in PubChem BioAssay (NCI).
This is part of a sample that, as a whole, favours compounds with a hit. Of some 83,000 tested, about 20% had one in any assay.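 Note: values are percent growth. 100 is the growth of untreated cells, values between 100 and 0 indicate rising inhibition; between -100 and 0 indicates cell death.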 Active and inactive are the calls of the source. Rule for the calls: active = growth percent below 10; inactive = the rest.

Tests used:
Assay in all cases: NCI-60 one-dose screen, 48 h (100 = growth as untreated, 0 = no growth, -100 = all killed)
Settings in all cases: 10 µM
NCI-H23 lung = system: NCI-H23 lung
NCI-H226 lung = system: NCI-H226 lung
NCI-H322M lung = system: NCI-H322M lung
HOP-62 NSCLC = system: HOP-62 NSCLC
NCI-H460 lung = system: NCI-H460 lung
HOP-92 NSCLC = system: HOP-92 NSCLC
NCI-H522 lung = system: NCI-H522 lung
A549/ATCC NSCLC = system: A549/ATCC NSCLC
786-0 renal = system: 786-0 renal
COLO 205 colon = system: COLO 205 colon
DU-145 prostate = system: DU-145 prostate
K-562 leukemia = system: K-562 leukemia
MALME-3M melanoma = system: MALME-3M melanoma
MDA-MB-231 breast = system: MDA-MB-231 breast
RXF 393 renal = system: RXF 393 renal
SF-268 CNS = system: SF-268 CNS
SF-295 CNS = system: SF-295 CNS
SF-539 CNS = system: SF-539 CNS
UACC-257 melanoma = system: UACC-257 melanoma
M14 melanoma = system: M14 melanoma

Measured: growth

COc1cc(-c2nc3ccccc3[nH]2)ccc1OCC(=O)N=Nc1c(O)[nH]c2ccccc12
inactive: NCI-H23 lung 90% | NCI-H226 lung 105% | NCI-H322M lung 96% | HOP-62 NSCLC 99.6% | NCI-H460 lung 109% | HOP-92 NSCLC 78.1% | NCI-H522 lung 80.1% | A549/ATCC NSCLC 105% | 786-0 renal 97.8% | COLO 205 colon 74.6% | DU-145 prostate 99.7% | K-562 leukemia 17.5% | MALME-3M melanoma 54.6% | MDA-MB-231 breast 88.8% | RXF 393 renal 106% | SF-268 CNS 94.1% | SF-295 CNS 95.9% | SF-539 CNS 97.8% | UACC-257 melanoma 105% | M14 melanoma 83.3%

CCOc1ccc(-n2cc(-c3ccc(N(C)C)cc3)[n+]3c2CCCCC3)cc1
active: NCI-H23 lung 0.183% | HOP-62 NSCLC 3.02% | NCI-H460 lung 5.52% | HOP-92 NSCLC -8.52% | NCI-H522 lung -0.392% | COLO 205 colon -68.6% | K-562 leukemia 9.14% | MALME-3M melanoma 2.39% | SF-295 CNS -14.7% | UACC-257 melanoma -12.6%
inactive: NCI-H226 lung 18.6% | NCI-H322M lung 45.3% | A549/ATCC NSCLC 22.4% | 786-0 renal 20.7% | DU-145 prostate 25.7% | MDA-MB-231 breast 19.4% | RXF 393 renal 39.7% | SF-268 CNS 29.1% | SF-539 CNS 26.6% | M14 melanoma 10.4%

CC(C)(C)c1ccc(OCCCCCCN2CCNCC2)cc1
inactive: NCI-H23 lung 61.5% | NCI-H226 lung 73.4% | NCI-H322M lung 85.1% | HOP-62 NSCLC 67.8% | NCI-H460 lung 35.4% | HOP-92 NSCLC 16.8% | NCI-H522 lung 66.2% | A549/ATCC NSCLC 55.1% | DU-145 prostate 86.2% | MALME-3M melanoma 60.6% | MDA-MB-231 breast 36.4% | RXF 393 renal 46.2% | SF-268 CNS 78.2% | SF-295 CNS 57.7% | SF-539 CNS 68.9% | UACC-257 melanoma 93.6% | M14 melanoma 22.6%
active: 786-0 renal -50.7% | COLO 205 colon -66.7% | K-562 leukemia 0.864%

c1ccc(CNc2nc(Nc3ccc(-c4nc5ccccc5[nH]4)cc3)c3cn[nH]c3n2)cc1
active: HOP-62 NSCLC -17.4% | NCI-H460 lung 4.06% | NCI-H522 lung -45.7% | A549/ATCC NSCLC 4.29% | 786-0 renal -78.4% | COLO 205 colon -60.1% | K-562 leukemia -17% | MALME-3M melanoma -23.5% | MDA-MB-231 breast -11.1% | RXF 393 renal -68.3% | SF-295 CNS -44.5% | SF-539 CNS 1.69% | UACC-257 melanoma -33.3% | M14 melanoma -34.6%
inactive: NCI-H23 lung 14.5% | NCI-H226 lung 39.6% | NCI-H322M lung 28.6% | HOP-92 NSCLC 14.7% | DU-145 prostate 25.5% | SF-268 CNS 22.1%

CS(=O)(=O)Nc1ccc(OCc2nnc(-c3ccc(Cl)cc3)o2)c(F)c1
inactive: NCI-H23 lung 93.6% | NCI-H226 lung 86.2% | NCI-H322M lung 109% | HOP-62 NSCLC 87.2% | NCI-H460 lung 98.9% | HOP-92 NSCLC 88.3% | NCI-H522 lung 94.8% | A549/ATCC NSCLC 90.2% | 786-0 renal 89.4% | COLO 205 colon 110% | DU-145 prostate 101% | K-562 leukemia 100% | MALME-3M melanoma 111% | MDA-MB-231 breast 85.7% | RXF 393 renal 108% | SF-268 CNS 98.9% | SF-295 CNS 94.1% | SF-539 CNS 85.1% | UACC-257 melanoma 99.6% | M14 melanoma 99.3%

COc1ccc2nc(NC(=O)Nc3c(F)cccc3F)sc2c1
inactive: NCI-H23 lung 105% | NCI-H226 lung 94% | NCI-H322M lung 99.5% | HOP-62 NSCLC 106% | NCI-H460 lung 99.3% | HOP-92 NSCLC 93.1% | NCI-H522 lung 96.8% | A549/ATCC NSCLC 96.3% | 786-0 renal 94.3% | COLO 205 colon 125% | DU-145 prostate 105% | K-562 leukemia 94.5% | MALME-3M melanoma 105% | MDA-MB-231 breast 119% | RXF 393 renal 106% | SF-268 CNS 109% | SF-295 CNS 102% | SF-539 CNS 104% | UACC-257 melanoma 102% | M14 melanoma 104%

CCOC(=S)Sc1ccc([N+](=O)[O-])cc1[N+](=O)[O-]
active: NCI-H522 lung -1.29% | COLO 205 colon -13.1% | K-562 leukemia 7.81%
inactive: NCI-H23 lung 97.3% | NCI-H226 lung 88.8% | NCI-H322M lung 93.3% | HOP-62 NSCLC 94% | NCI-H460 lung 106% | HOP-92 NSCLC 48.6% | A549/ATCC NSCLC 83.2% | 786-0 renal 102% | DU-145 prostate 95.5% | MALME-3M melanoma 84.1% | MDA-MB-231 breast 88.4% | RXF 393 renal 108% | SF-268 CNS 104% | SF-295 CNS 99.2% | SF-539 CNS 26.2% | UACC-257 melanoma 79.2% | M14 melanoma 36.2%
